The full data set covers some 7,900 targets. This sample favours those with a hit. About 0.6% of all pairs of compound and target were hits.
Experiments:
Test in all cases: log2 fold change, soluble protein after heating vs DMSO (PISA); higher = thermal stabilisation; K562 cells, 10 uM, 30 min; active = over 0.2 and 3.5 SD of the protein, either way, in both replicates (recomputed)
[1] = compound: C1=CC=C(C=C1)[C@H](COC2=CC3=C(C=C2)NC(=O)N3)NC(=O)C4=CC=CN(C4=O)CC5=CC(=C(C=C5)F)F
In short: (§1)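 Thermal stability values are relative to control samples and come from duplicates. They are expressed as log2 fold changes. For measurement, K562 cells (2×10^6 cells/mL) received 10 μM compound for 30 min, and aliquots were heated for 3 min over 48°C-58°C, pooled, and extracted at 4°C in PBS with 0.5% NP-40. Soluble protein, the supernatant after 21,000xg for 90 min, was quantified by TMTpro 16plex LC-MS/MS with equalised channel sums.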

[2] = compound: CC1=C(SC2=C1C(=N[C@H](C3=NN=C(N32)C)CC(=O)N)C4=CC=C(C=C4)Cl)C
In short: as §1

[3] = compound: CC1=C2C(=CC=C1)N=C(N(C2=O)C3=CC=CC=C3C)CN4C=NC5=C(N=CN=C54)N
In short: as §1

[4] = compound: Cc1sc2c(c1C)C(c1ccc(Cl)cc1)=N[C@@H](CC(=O)OC(C)(C)C)c1nnc(C)n1-2
In short: as §1

[5] = compound: c1ccc([C@@H]2C[C@H]2NC2CCNCC2)cc1
In short: as §1

Measured: log2 fold change

SCAMP2 (UniProt H3BUB6)
inactive: [1] 0.03 | [2] -0.017 | [3] 0.308 | [4] 0.15 | [5] 0.135

RSRC1 (UniProt Q96IZ7)
UniProt Q96IZ7, sequence (Q96IZ7 whole entry, looked up): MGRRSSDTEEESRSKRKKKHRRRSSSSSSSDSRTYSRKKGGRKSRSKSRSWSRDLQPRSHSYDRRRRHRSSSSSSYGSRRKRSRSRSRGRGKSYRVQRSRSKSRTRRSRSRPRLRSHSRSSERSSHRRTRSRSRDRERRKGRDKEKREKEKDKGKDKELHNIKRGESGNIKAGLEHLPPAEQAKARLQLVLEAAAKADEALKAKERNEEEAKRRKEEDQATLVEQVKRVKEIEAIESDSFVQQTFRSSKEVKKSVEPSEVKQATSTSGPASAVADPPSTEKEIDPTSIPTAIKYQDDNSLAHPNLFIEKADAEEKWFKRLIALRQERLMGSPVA
inactive: [1] -0.002 | [2] -0.019 | [3] 0.079 | [4] -0.019 | [5] -0.03

RBM33 (UniProt Q96EV2)
UniProt Q96EV2, sequence (Q96EV2 whole entry, looked up): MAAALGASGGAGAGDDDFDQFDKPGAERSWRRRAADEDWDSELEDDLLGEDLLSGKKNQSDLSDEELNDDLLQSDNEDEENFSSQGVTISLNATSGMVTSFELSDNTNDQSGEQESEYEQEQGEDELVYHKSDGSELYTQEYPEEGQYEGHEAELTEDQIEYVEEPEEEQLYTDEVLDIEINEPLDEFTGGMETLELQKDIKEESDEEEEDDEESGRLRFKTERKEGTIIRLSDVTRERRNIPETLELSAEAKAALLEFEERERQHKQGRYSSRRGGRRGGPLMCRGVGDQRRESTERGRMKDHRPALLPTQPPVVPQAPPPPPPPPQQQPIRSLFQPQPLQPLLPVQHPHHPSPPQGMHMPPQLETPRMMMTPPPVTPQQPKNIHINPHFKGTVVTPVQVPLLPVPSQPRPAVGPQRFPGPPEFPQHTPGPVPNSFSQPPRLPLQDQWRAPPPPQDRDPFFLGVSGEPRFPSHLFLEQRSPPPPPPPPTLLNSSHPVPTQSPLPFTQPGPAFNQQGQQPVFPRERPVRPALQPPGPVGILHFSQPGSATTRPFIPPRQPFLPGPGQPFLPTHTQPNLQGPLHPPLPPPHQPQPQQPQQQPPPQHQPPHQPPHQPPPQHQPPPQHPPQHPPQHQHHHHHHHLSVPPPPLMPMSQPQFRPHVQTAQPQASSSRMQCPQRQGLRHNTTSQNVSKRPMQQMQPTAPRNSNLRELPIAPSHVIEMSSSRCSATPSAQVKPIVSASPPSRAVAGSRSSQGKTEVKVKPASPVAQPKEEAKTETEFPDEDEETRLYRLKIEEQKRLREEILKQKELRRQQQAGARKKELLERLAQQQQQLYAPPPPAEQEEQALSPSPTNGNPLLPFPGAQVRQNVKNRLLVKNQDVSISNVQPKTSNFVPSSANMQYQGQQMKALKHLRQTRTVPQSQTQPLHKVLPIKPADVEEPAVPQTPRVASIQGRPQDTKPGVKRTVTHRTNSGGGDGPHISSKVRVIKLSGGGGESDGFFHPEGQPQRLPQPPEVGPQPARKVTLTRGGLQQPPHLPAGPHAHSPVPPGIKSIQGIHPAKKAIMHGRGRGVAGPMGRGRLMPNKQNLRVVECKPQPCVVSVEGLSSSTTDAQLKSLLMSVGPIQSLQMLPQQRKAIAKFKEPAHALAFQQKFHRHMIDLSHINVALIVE
inactive: [1] 0.002 | [2] -0.018 | [3] 0.029 | [4] -0.004 | [5] 0.012

SACM1L (UniProt Q9NTJ5)
UniProt Q9NTJ5, sequence (Q9NTJ5 whole entry, looked up): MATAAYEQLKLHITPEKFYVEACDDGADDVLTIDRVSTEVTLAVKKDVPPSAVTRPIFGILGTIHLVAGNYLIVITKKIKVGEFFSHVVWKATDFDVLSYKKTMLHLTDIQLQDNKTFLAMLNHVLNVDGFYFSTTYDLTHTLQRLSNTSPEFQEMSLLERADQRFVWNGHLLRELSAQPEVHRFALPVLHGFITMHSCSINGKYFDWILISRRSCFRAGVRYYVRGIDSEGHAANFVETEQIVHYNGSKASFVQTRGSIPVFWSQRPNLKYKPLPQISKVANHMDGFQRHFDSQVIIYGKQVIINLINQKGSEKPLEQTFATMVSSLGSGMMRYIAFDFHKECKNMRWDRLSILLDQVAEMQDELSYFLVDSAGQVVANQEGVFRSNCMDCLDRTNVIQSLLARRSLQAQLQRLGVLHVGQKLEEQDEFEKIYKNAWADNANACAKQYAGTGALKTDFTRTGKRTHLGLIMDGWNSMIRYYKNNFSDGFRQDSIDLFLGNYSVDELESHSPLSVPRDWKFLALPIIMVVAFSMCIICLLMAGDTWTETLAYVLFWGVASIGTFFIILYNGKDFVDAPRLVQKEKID
inactive: [1] 0 | [2] 0.048 | [3] 0.064 | [4] -0.044 | [5] 0.006

RPS6KA1 isoform 2 (UniProt Q15418)
UniProt Q15418, sequence (Q15418 whole entry, looked up): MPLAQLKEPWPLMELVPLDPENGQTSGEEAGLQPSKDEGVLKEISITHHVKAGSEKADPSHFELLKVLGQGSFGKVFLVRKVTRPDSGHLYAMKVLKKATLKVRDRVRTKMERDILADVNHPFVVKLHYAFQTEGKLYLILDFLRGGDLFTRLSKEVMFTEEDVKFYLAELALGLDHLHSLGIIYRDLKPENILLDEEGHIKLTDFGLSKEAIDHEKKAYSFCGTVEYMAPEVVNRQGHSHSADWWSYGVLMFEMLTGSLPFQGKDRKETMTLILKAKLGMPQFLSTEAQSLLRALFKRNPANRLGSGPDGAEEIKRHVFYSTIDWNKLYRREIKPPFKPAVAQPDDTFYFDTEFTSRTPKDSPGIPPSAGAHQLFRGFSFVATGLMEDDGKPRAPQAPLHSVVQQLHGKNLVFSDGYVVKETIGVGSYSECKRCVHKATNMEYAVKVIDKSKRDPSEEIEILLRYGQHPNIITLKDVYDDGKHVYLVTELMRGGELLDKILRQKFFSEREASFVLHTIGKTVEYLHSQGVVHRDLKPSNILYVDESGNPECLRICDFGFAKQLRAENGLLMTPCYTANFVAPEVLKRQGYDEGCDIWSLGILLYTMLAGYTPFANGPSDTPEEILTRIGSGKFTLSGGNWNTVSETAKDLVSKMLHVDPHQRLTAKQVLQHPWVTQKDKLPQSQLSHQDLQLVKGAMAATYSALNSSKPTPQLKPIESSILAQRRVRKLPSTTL
inactive: [1] -0.059 | [2] 0.048 | [3] 0.051 | [4] -0.009 | [5] -0.018

RSRC2 (UniProt Q7L4I2)
UniProt Q7L4I2, sequence (Q7L4I2 whole entry, looked up): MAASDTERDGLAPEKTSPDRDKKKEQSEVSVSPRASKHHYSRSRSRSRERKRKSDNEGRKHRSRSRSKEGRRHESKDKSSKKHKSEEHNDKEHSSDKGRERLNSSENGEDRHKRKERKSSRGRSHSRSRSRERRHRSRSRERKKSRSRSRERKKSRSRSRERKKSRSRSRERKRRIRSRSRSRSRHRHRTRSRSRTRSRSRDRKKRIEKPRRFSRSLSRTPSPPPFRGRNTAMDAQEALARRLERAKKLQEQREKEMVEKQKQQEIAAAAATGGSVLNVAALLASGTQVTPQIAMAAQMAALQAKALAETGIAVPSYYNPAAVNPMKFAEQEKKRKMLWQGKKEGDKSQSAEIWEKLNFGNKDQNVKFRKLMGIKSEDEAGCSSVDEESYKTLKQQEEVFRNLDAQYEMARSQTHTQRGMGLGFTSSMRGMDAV
inactive: [1] 0.034 | [2] 0 | [3] -0.045 | [4] 0.022 | [5] 0.085

RRS1 (UniProt Q15050)
UniProt Q15050, sequence (Q15050 whole entry, looked up): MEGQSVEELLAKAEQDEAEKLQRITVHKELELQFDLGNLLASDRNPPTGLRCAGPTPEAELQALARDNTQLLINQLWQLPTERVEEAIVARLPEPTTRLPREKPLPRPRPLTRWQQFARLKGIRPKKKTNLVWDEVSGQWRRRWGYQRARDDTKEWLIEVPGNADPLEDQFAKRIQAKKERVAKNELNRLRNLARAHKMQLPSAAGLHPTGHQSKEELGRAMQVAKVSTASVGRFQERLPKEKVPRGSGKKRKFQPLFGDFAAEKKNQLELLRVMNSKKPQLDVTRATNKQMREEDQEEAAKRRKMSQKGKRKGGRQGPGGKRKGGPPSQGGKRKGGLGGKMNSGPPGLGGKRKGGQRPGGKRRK
inactive: [1] 0.168 | [2] -0.368 | [3] -0.187 | [4] 0.246 | [5] -0.006

RPS2 (UniProt P15880)
inactive: [1] 0.123 | [2] -0.222 | [3] -0.222 | [4] 0.113 | [5] 0

RAB3IL1 (UniProt Q8TBN0)
UniProt Q8TBN0, sequence (Q8TBN0 whole entry, looked up): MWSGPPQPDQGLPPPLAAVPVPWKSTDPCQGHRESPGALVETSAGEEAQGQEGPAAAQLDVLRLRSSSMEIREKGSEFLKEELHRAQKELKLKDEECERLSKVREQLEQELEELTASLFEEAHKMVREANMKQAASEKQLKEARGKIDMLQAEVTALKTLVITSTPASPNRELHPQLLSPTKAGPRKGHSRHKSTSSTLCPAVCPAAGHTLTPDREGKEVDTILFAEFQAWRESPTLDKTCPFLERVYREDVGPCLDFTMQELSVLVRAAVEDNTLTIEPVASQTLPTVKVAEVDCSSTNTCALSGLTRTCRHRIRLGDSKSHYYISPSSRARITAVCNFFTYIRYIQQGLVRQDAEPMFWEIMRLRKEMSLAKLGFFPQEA
inactive: [1] 0.018 | [2] -0.013 | [3] 0.078 | [4] -0.03 | [5] -0.076

Source: the supplement of paper PMC10849652
